Data from PubChem BioAssay (NCATS).
Where “and” joins values, the source holds several entries; their conditions need not be identical. Equal entries are not always repeated. Records with an inconclusive call do not appear. Calls of active or inactive are those of the source. Unless noted, calls come from the whole dose curve; as a rule, active = well fitted curve in the direction sought with a large enough effect; inconclusive = small, poorly fitted or top-dose-only effect, or another doubt; inactive = no such curve, though single readings can be large; an effect the other way counts as inactive or inconclusive.

Assays:
[1] = molecular target: Cytochrome P450 1A2 (Homo sapiens) (UniProt P05177); test: p450-cyp1a2 (AID 410; calls by dose curve; note: potency is the fitted concentration of half-maximal effect;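 for activity change, negative = inhibition: -100% = full effect of reference inhibitor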)
Cytochrome P450 1A2 (Homo sapiens), sequence (P05177 whole entry, looked up): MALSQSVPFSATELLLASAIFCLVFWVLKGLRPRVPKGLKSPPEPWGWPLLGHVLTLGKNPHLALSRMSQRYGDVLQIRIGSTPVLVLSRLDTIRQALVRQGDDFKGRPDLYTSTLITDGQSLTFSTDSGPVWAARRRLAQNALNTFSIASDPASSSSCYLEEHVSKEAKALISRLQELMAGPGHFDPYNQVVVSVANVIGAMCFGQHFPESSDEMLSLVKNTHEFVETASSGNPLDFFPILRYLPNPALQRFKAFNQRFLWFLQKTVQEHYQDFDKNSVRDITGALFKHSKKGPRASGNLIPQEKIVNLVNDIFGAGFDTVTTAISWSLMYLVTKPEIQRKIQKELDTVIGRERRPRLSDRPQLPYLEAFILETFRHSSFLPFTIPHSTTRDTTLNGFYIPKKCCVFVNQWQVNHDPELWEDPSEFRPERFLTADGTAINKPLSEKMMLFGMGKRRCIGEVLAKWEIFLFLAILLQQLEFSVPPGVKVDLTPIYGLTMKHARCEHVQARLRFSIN
Procedure, shortened: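 20nM CYP1A2 with 100uM Luciferin-ME (at Km) in 100mM KPO4; compound preincubated 10 min, NADPH regeneration added, 60 min at room temperature. Luciferin quantified by luminescence after detection reagent; normalized to 57 uM furafylline.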

[2] = molecular target: Glucocorticoid receptor (Homo sapiens) (UniProt P04150); test: GR-GFP Redistribution (AID 450;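 active = compounds whose dose series gives a full or clear partial fitted curve of increased nuclear translocation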; note: potency is the fitted concentration of half-maximal effect); conditions: U2OS GR-GFP nuclear translocation, laser cytometry, 2 h
Glucocorticoid receptor (Homo sapiens), sequence (P04150 whole entry, looked up, the tested form may be a part): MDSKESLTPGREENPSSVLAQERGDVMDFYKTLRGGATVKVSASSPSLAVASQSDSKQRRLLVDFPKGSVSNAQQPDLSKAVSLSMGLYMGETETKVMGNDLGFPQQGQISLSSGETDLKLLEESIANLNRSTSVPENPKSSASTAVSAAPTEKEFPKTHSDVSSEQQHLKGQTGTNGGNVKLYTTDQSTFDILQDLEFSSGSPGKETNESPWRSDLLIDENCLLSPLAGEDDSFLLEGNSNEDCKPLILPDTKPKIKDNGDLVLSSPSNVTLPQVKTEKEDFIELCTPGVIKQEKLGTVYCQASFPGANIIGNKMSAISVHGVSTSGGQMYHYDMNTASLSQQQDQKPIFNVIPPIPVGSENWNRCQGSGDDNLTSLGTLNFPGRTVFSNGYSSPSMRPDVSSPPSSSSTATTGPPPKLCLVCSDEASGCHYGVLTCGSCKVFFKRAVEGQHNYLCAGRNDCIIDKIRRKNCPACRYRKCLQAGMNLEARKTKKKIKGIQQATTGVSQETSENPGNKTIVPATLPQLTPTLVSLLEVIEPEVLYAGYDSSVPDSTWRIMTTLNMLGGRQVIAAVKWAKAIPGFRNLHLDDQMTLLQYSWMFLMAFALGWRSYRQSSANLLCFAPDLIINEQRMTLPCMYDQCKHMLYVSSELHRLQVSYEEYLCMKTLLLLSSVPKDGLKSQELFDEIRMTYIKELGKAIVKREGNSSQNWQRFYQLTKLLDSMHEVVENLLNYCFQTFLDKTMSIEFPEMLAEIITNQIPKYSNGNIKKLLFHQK

[3] = molecular target: Glucocorticoid receptor (Homo sapiens) (UniProt P04150); test: GR-EFC Redistribution (AID 451; calls by dose curve; note: potency is the fitted concentration of half-maximal effect); conditions: CHO-K1 GR-EFC translocation, beta-gal luminescence, 2 h
Procedure, shortened: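 Translocation of GR-ED fusion to nuclear EA restores b-gal, read by luminescence after 1 h room-temperature detection. Engineered CHO-K1 biosensor cells, 1,000/well, exposed 2 h at 37 C to titrations up to 46 uM final.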

[4] = molecular target: Mitogen-activated protein kinase 10 (Mus musculus) (UniProt Q61831); test: JNK3 AlphaScreen Assay (AID 530; active = well fitted curve in either direction with a large enough effect, not every such curve was filed as active;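 note: kinase came from lysate of stimulated human HepG2 cells; signal reports phosphorylation of biotinylated GST-cJun 1-79 at Ser73 with 10 µM ATP; % is set by controls: 0 for no effect and ±100 for the full control effect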)
Procedure, shortened: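 Compound titrations were preincubated 15 minutes at room temperature with substrate, antibody and pre-activated JNK3-containing HepG2 lysate. Reactions were started with 10 uM ATP and stopped with EDTA-containing bead buffer for AlphaScreen detection.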

[5] = molecular target: 3',5'-cyclic-AMP phosphodiesterase 4B (Homo sapiens) (UniProt Q07343); test: qHTS Assay for Inhibitors of PDE-IV (AID 607; active = well fitted activation curve with a large enough effect in the main read-out, with a control signal flat, not every such curve was filed as active; note: % of control where 0% means no effect)
3',5'-cyclic-AMP phosphodiesterase 4B (Homo sapiens), sequence (Q07343 whole entry, looked up): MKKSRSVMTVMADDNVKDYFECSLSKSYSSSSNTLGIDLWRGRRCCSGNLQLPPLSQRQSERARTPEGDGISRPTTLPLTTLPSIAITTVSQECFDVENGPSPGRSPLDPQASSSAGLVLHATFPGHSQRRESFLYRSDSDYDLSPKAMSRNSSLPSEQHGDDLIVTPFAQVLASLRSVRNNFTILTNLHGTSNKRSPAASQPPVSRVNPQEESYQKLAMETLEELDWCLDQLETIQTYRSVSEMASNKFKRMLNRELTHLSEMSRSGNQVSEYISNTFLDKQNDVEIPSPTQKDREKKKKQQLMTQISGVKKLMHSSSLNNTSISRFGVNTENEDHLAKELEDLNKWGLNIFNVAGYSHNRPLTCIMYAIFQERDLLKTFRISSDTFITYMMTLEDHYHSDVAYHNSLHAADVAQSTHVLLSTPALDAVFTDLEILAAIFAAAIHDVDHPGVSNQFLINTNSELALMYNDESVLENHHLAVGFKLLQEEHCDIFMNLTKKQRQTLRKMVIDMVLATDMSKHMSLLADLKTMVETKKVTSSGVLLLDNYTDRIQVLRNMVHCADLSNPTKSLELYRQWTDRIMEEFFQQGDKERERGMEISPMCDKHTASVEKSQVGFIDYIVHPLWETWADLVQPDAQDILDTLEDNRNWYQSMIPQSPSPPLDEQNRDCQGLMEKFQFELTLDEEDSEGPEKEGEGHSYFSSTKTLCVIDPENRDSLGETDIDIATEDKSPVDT
Procedure, shortened: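 Cell-based read-out of cAMP via a modified cyclic nucleotide-gated channel and membrane potential dye (535/590 nm) in HEK293 cells expressing PDE4 endogenously. Compounds tested up to 22.9 uM final; 100 uM RO 20-1724 reference.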

[6] = Cell Viability - Hek293 (AID 427;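 active = compounds whose dose-response curve shows a full or clear partial loss of cell viability, called from curve shape rather than a numeric limit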;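 note: potency is the fitted concentration of half-maximal effect; cells exposed to compound for 40 hours at 37 °C before reading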); conditions: qHTS
Procedure, shortened: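 Luminescent ATP content (CellTiter-Glo, 20 min at room temperature) was measured after a 40 hr, 37 °C compound exposure of HEK293 cells. AC50 values came from Hill-equation fits of qHTS concentration-response data normalized to DMSO and 100 uM tamoxifen.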

[7] = Cell Viability - HepG2 (AID 433; calls by dose curve;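 note: potency is the fitted concentration of half-maximal effect; potency for ATP loss meaning cytotoxicity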); conditions: qHTS
Procedure, shortened: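 HepG2 hepatocellular carcinoma cells (1500/well) were treated with compounds for 40 h at 37 °C in complete medium; intracellular ATP was read by CellTiter-Glo luminescence. Data were normalized to DMSO and 100 uM tamoxifen, and AC50 came from Hill fits.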

[8] = Cell Viability - MRC5 (AID 434; calls by dose curve;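 note: potency is the fitted concentration of half-maximal effect; potency reflects cytotoxicity seen as loss of intracellular ATP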); conditions: MRC5 lung fibroblast viability, qHTS
Procedure, shortened: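 qHTS cytotoxicity in human lung fibroblast MRC5 cells; 40 hr treatment, 37 °C; cellular ATP by luciferase luminescence; DMSO = 0%, 100 uM tamoxifen = 100% inhibition; Hill-fit AC50.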

[9] = Cell Viability - N2a (AID 540);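 note: plate controls were DMSO alone for no effect and tamoxifen control for full effect; nearly all actives have a fitted effect of over 45% in size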
Procedure, shortened: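 Mouse neuroblastoma N2a cells, 1500/well, exposed to compounds 40 h at 37 °C in complete medium. Viability measured as cellular ATP by CellTiter-Glo luminescence; AC50 from Hill fits of concentration-response.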

[10] = Cell Viability - HUV-EC-C (AID 542); note: % is set by controls: 0 for no effect and ±100 for the full control effect; nearly all actives have a fitted effect of over 35% in size
Procedure, shortened: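 HUV-EC-C human vascular endothelial cells, 1000/well, exposed to compound for 40 hr at 37 °C in complete medium. Intracellular ATP was read by CellTiter-Glo luminescence. AC50 came from Hill-equation fits of concentration-response data.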

[11] = Cell Viability - H-4-II-E (AID 543); note: % is set by controls: 0 for no effect and ±100 for the full control effect; nearly all actives have a fitted effect of over 35% in size
Procedure, shortened: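 Rat hepatoma H-4-II-E cells, 1500 per well, treated 40 h at 37 °C in complete medium. Cellular ATP read by CellTiter-Glo luminescence; AC50 from Hill fits of concentration-response.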

[12] = Cell Viability - Mesenchymal (AID 546);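 note: cells exposed to compound for 40 hours before reading; 0% = DMSO only and -100% = 100 µM tamoxifen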
Procedure, shortened: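 AC50 values reflect the drop in intracellular ATP in a human kidney mesenchymal line derived from normal glomeruli. Treatment lasts 40 hr at 37 °C in complete medium, and the signal comes from CellTiter-Glo luminescence.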

[13] = Cell Viability - Jurkat (AID 426;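 active = dose-dependent loss of cell ATP signal giving a full or clear fitted curve, ranked by lower potency value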; note: potency is the fitted concentration of half-maximal effect); conditions: qHTS
Procedure, shortened: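 Jurkat (Clone E6-1) cells, 5000/well in complete medium, exposed to compounds for 40 hr at 37C; intracellular ATP measured by CellTiter-Glo luminescence after 20 min at room temperature. AC50 from Hill fits.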

[14] = Cell Viability - SK-N-SH (AID 435; calls by dose curve;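 note: potency is the fitted concentration of half-maximal effect; compound exposure lasted 40 h at 37 °C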); conditions: SK-N-SH neuroblastoma cell viability qHTS
Procedure, shortened: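 SK-N-SH human neuroblastoma cells (1500/well) were exposed to compounds in complete medium for 40 h at 37 °C, and intracellular ATP was then measured by CellTiter-Glo luminescence. AC50 was taken from Hill fits, normalized to DMSO and 100 uM tamoxifen.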

[15] = Cell Viability - NIH 3T3 (AID 541);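 note: plate controls were DMSO alone for no effect and tamoxifen positive control for full effect; nearly all actives have a fitted effect of over 25% in size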
Procedure, shortened: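 Mouse NIH 3T3 fibroblasts, 1000 cells/well, rested 5 hr at 37 °C, then exposed to compound for 40 hr at 37 °C in complete medium. Viability read as intracellular ATP by CellTiter-Glo luminescence; AC50 from Hill-equation fits of concentration-response data.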

[16] = Cell Viability - SH-SY5Y (AID 544); conditions: SH-SY5Y neuroblastoma cell viability; at 92.2 µM (top of the series);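 note: 0% = DMSO alone and -100% = 100 µM tamoxifen; nearly all actives have a fitted effect of over 55% in size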
Procedure, shortened: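 SH-SY5Y human neuroblastoma cells (1500/well) incubated 5 h, then compound-treated 40 h at 37 °C in complete medium. Viability read as intracellular ATP by CellTiter-Glo luminescence after 20 min; AC50 from Hill-equation fits of qHTS concentration-response.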

[17] = AP1 Signaling Pathway (AID 357; active = well fitted curve in either direction with a large enough effect, not every such curve was filed as active;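 note: ME-180 reporter cells stimulated with EGF at its EC50 level; % is set by controls: 0 for no effect and ±100 for the full control effect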)
Procedure, shortened: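 Read-out was the 460nm/530nm emission ratio (excitation 405nm) after CCF4 loading for 2.5 hours at room temperature. Cells carried an AP-1-driven beta-lactamase reporter, were stimulated with EC50 EGF plus compound for 5 hours, and AC50 values came from titrations.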

[18] = NFAT Signaling Pathway (AID 444; active = well fitted curve in either direction with a large enough effect, not every such curve was filed as active;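 note: carbachol stimulus at about its EC50 of 1 µM final; % is set by controls: 0 for no effect and ±100 for the full control effect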); conditions: Jurkat NFAT-bla M1, carbachol, beta-lactamase ratio, 5 h; at 17.2 µM (top of the series) unless noted
Procedure, shortened: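 Read-out: CCF4 FRET ratio (460 nm/530 nm) after 1 h RT dye loading, used for %activity and AC50 from titration series. Cells: Jurkat NFAT-β-lactamase/M1 line, treated with compound plus 1 uM carbachol for 5 h, 37 °C.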

[19] = Stat Signaling Pathway (AID 446; active = well fitted curve in either direction with a large enough effect, not every such curve was filed as active;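 note: ME-180 cervical cancer cells given 40 pM IL-6 alongside compound; SIE-controlled beta-lactamase reporter measured as 460/530 nm FRET emission ratio; % is set by controls: 0 for no effect and ±100 for the full control effect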)
Procedure, shortened: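 Reporter line: ME-180 cervical carcinoma, SIE-beta-lactamase. Treatment: compound with 40 pM IL-6, 5 hrs, 37 C, in low-serum OPTI-MEM with 10 mM HEPES pH 7.3. Detection: 460/530 nm fluorescence.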

CN(C(=O)c1c(O)c2ccccc2n(C)c1=O)c1ccccc1
inactive: Potency [1] | Potency [2] > 46 µM | Potency [3] > 46 µM | outcome [4] | outcome [5]

O=C1c2cccc(O)c2C(=O)c2c(O)cccc21
inactive: Potency [6] > 92 µM | Potency [7] > 92 µM | Potency [8] > 92 µM | outcome [9] | outcome [10] | outcome [11] | outcome [12]

CC(=O)Nc1ccc(C(=O)O)cc1
inactive: Potency [13] > 92 µM | Potency [6] > 92 µM | Potency [7] > 92 µM | Potency [8] > 92 µM | Potency [14] > 92 µM | outcome [4] | outcome [9] | outcome [15] | outcome [10] | outcome [11] | viability change, negative = cytotoxic [16] -7.67% | outcome [12]

CC(=O)Nc1cccc(O)c1
inactive: Potency [13] > 92 µM | Potency [6] > 92 µM | Potency [7] > 92 µM | Potency [8] > 92 µM | Potency [14] > 92 µM | outcome [4] | outcome [9] | outcome [15] | outcome [10] | outcome [11] | viability change, negative = cytotoxic [16] 15.1% | outcome [12]

COc1ccc(O)cc1
inactive: Potency [13] > 92 µM | Potency [6] > 92 µM | Potency [7] > 92 µM | Potency [8] > 92 µM | Potency [14] > 92 µM | outcome [4] | outcome [10] | outcome [11] | viability change, negative = cytotoxic [16] 4.2% | outcome [12]

Cc1c(NC(=O)c2cccnc2)c(=O)n(-c2ccccc2)n1C
inactive: outcome [17] | activity change, negative = inhibition [18] -13.6% | outcome [19] | Potency [2] > 20.6 µM | Potency [3] > 20.6 µM | outcome [4] | outcome [5]

C[C@@H](N)C(=O)O
inactive: Potency [2] > 46 µM | Potency [3] > 46 µM | outcome [4]

CC1CC(OC(=O)c2ccccc2O)CC(C)(C)C1 (configuration not stated)
inactive: Potency [13] > 92 µM | Potency [6] > 92 µM | Potency [7] > 92 µM | Potency [8] > 92 µM | Potency [14] > 92 µM | outcome [4] | outcome [9] | outcome [15] | outcome [10] | outcome [11] | viability change, negative = cytotoxic [16] -0.877% | outcome [12]

CC[N+](C)(CC)CCOC(=O)C1c2ccccc2Oc2ccccc21
active: Potency [1] 10 µM
inactive: outcome [19] | outcome [4] | outcome [5]

FC(F)(F)C(Cl)Br (configuration not stated)
inactive: Potency [13] > 92 µM | Potency [6] > 92 µM | Potency [7] > 92 µM | Potency [8] > 92 µM | Potency [14] > 92 µM | outcome [4] | outcome [9] | outcome [15] | outcome [10] | outcome [11] | viability change, negative = cytotoxic [16] -0.71% | outcome [12]

CCCC(O)C(CC)CO (configuration not stated)
inactive: Potency [13] > 92 µM | Potency [6] > 92 µM | Potency [7] > 92 µM | Potency [8] > 92 µM | Potency [14] > 92 µM | outcome [4] | outcome [9] | outcome [15] | outcome [10] | outcome [11] | viability change, negative = cytotoxic [16] -7.87% | outcome [12]

CCCCCCCC(=O)OCC(COC(=O)CCCCCCC)OC(=O)CCCCCCC
inactive: Potency [13] > 92 µM | Potency [6] > 92 µM | Potency [7] > 92 µM | Potency [8] > 92 µM | Potency [14] > 92 µM | outcome [4] | outcome [9] | outcome [15] | outcome [10] | outcome [11] | viability change, negative = cytotoxic [16] -12.2% | outcome [12]

NS(=O)(=O)c1cc2c(cc1C(F)(F)F)NCNS2(=O)=O
inactive: outcome [17] | activity change, negative = inhibition [18] -1.33% and 8.85% | outcome [19] | Potency [2] > 20.6 µM | Potency [3] > 20.6 µM | outcome [4] | outcome [5]

O=C(c1ccccc1)C(O)c1ccccc1 (configuration not stated)
inactive: Potency [13] > 92 µM | Potency [6] > 92 µM | Potency [7] > 92 µM | Potency [8] > 92 µM | Potency [14] > 92 µM | outcome [4] | outcome [9] | outcome [15] | outcome [10] | outcome [11] | viability change, negative = cytotoxic [16] -3.66% | outcome [12]

CC(=O)N[C@@H](CC(C)C)C(=O)O
inactive: outcome [17] | activity change, negative = inhibition [18] 1.74% | outcome [19] | outcome [4] | outcome [5]

O=C1C(c2[nH]c3ccccc3c2O)=Nc2ccccc21
active: viability change, negative = cytotoxic [16] -102%
inactive: Potency [13] > 92 µM | Potency [6] > 92 µM | Potency [7] > 92 µM | Potency [8] > 92 µM | Potency [14] > 92 µM | outcome [9] | outcome [10] | outcome [11] | outcome [12]
